Reference: PubChem BioAssay (NCATS)
Results filed as inconclusive are left out. Activity calls are given as the source filed them. Calls come from the whole dose curve; as a rule, active = well fitted inhibition curve with a large enough effect; inconclusive = small, poorly fitted or top-dose-only effect; inactive = flat fitted curve, though single readings scatter.

How the values were obtained:
Test in all cases: qHTS profiling for inhibitors of Plasmodium falciparum proliferation (AID 504749); note: nearly all actives have a fitted effect of over 60% in size
Settings in all cases: P. falciparum in erythrocytes, SYBR Green DNA, 72 h; series mostly up to 28.7 µM
7G8 = system: 7G8
Method in brief: (§1)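 Quantitative HTS: compounds pinned into medium, infected erythrocytes added (0.3% parasitemia, 2.5% hematocrit), 72 h culture at 37 C under 5% CO2. Saponin/Triton lysis with SYBR Green I, overnight RT, then fluorescence read.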

AA1029 = system: AA1029
Method in brief: as §1

AS120 = system: AS120
Method in brief: as §1

ATS189 = system: ATS189
Method in brief: as §1

ATS95 = system: ATS95
Method in brief: as §1

C2A = system: C2A
Method in brief: as §1

CP185 = system: CP185
Method in brief: as §1

CP191 = system: CP191
Method in brief: as §1

CP192 = system: CP192
Method in brief: as §1

CP194 = system: CP194
Method in brief: as §1

CP201 = system: CP201
Method in brief: as §1

CP211 = system: CP211
Method in brief: as §1

CP215 = system: CP215
Method in brief: as §1

CP217 = system: CP217
Method in brief: as §1

CP237 = system: CP237
Method in brief: as §1

CP238 = system: CP238
Method in brief: as §1

CP247 = system: CP247
Method in brief: as §1

CP250 = system: CP250
Method in brief: as §1

CP252 = system: CP252
Method in brief: as §1

CP203 = system: CP203
Method in brief: as §1

Measured: Potency
Potency is the fitted concentration of half-maximal effect.

NCC(CC(=O)O)c1ccc(Cl)cc1 (configuration not stated)
not listed: CP203
inactive: all other assays above

CCC(COC(=O)c1cc(OC)c(OC)c(OC)c1)(c1ccccc1)N(C)C (configuration not stated)
not listed: CP237 | CP203
inactive: all other assays above

CCCC1CCCCN1 (configuration not stated)
not listed: CP211 | CP247 | CP250 | CP203
inactive: all other assays above

Clc1ccc(COC(Cn2ccnc2)c2ccc(Cl)cc2Cl)cc1 (configuration not stated)
active: 7G8 0.398 µM | AA1029 4.47 µM | AS120 1 µM | ATS189 3.16 µM | ATS95 3.98 µM | C2A 11.2 µM | CP185 8.91 µM | CP191 3.16 µM | CP192 6.01 µM | CP194 6.75 µM | CP201 15.1 µM | CP203 4.26 µM | CP211 9.53 µM | CP215 4.78 µM | CP217 2.51 µM | CP237 1.26 µM | CP238 6.31 µM | CP247 3.16 µM | CP250 5.01 µM | CP252 3.98 µM

CC[N+]1(C)CCCC(OC(=O)C(O)(c2ccccc2)c2ccccc2)C1 (configuration not stated)
not listed: CP203
inactive: all other assays above

C=C(C)[C@H]1Cc2c(ccc3c2O[C@@H]2COc4cc(OC)c(OC)cc4[C@@H]2C3=O)O1
active: 7G8 10 µM
not listed: CP194
inactive: all other assays above

O=C1NCN(c2ccccc2)C12CCN(CC1COc3ccccc3O1)CC2 (configuration not stated)
active: 7G8 12.6 µM
not listed: CP237
inactive: all other assays above

CC1OC(C)OC(C)O1 (configuration not stated)
not listed: CP203
inactive: all other assays above

Cc1ccc(S(=O)(=O)N[C@@H](CCCCN)C(=O)CCl)cc1
active: 7G8 8.91 µM | AA1029 10 µM | AS120 11.2 µM | C2A 11.2 µM | CP191 8.91 µM | CP247 5.62 µM | CP250 7.94 µM
inactive: CP192 | CP201 | CP211 | CP215

CCOC(=O)C1(c2ccccc2)CCN(CCC(C#N)(c2ccccc2)c2ccccc2)CC1
active: 7G8 2.24 µM | AA1029 3.16 µM | AS120 2.24 µM | ATS189 3.55 µM | ATS95 3.55 µM | C2A 3.55 µM | CP185 3.16 µM | CP191 3.16 µM | CP192 4.78 µM | CP201 4.26 µM | CP203 4.78 µM | CP215 4.26 µM | CP217 3.16 µM | CP237 3.98 µM | CP238 3.16 µM | CP247 4.47 µM | CP250 3.55 µM | CP252 3.55 µM

CN1C[C@H](CNC(=O)OCc2ccccc2)C[C@@H]2c3cccc4c3c(cn4C)C[C@H]21
active: 7G8 5.01 µM | AA1029 6.31 µM | AS120 10 µM | ATS189 10 µM | ATS95 11.2 µM | C2A 8.91 µM | CP185 8.91 µM | CP211 9.53 µM | CP217 7.94 µM | CP237 8.91 µM | CP238 11.2 µM | CP252 10 µM

CC[C@@H](CO)NC(=O)[C@@H]1C=C2c3cccc4[nH]cc(c34)C[C@H]2N(C)C1
not listed: 7G8 | CP192
inactive: all other assays above

CCN(C(C)=O)c1cccc(-c2ccnc3c(C#N)cnn23)c1
not listed: CP192
inactive: all other assays above

Cc1cccc(C)c1NC1=NCCCS1
inactive: C2A | CP191 | CP192 | CP247 | CP250
active: 7G8 11.2 µM | CP237 7.08 µM

COc1ccc(C(CN(C)C)C2(O)CCCCC2)cc1 (configuration not stated)
active: CP237 7.08 µM
not listed: CP194 | CP203
inactive: all other assays above
